Source: PMC7862700, “An all-to-all approach to the identification of sequence-specific readers for epigenetic DNA modifications on cytosine”

Columns and labels:
Assay in all cases: DAPPL (digital affinity profiling via proximity ligation, sequencing); 10 mM Tris-HCl pH 7.5, 50 mM NaCl, 1 mM DTT, 4% glycerol, room temperature, 30 min; GST-TFs on glutathione beads, 16-mer random dsDNA library, 0.1% formaldehyde crosslink after washing; high values mean tight binding
Settings in all cases: protein: recombinant; tags: N-terminal GST; dsDNA, one strand shown
FLI1 = target: T1, FLI1 (Homo sapiens, UniProt Q01543 1-452)
T1 sequence: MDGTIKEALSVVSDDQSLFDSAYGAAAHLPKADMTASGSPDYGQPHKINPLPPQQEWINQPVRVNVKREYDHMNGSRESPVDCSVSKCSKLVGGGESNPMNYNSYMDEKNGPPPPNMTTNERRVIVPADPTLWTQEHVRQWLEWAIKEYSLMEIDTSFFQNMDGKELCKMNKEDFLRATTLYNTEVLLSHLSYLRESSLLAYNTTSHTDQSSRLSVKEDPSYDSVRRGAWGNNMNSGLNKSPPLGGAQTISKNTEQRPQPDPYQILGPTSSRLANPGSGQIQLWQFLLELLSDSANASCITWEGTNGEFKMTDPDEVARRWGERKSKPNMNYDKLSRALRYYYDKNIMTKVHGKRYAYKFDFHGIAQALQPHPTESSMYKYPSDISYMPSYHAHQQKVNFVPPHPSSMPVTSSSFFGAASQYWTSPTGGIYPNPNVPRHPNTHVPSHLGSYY
In short: (§1)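 GST fusions of human transcription factors were expressed in yeast and captured with glutathione beads. Once given DNA barcodes and pooled alongside a tag-only sample, they were incubated for 30 min at room temperature with 200 nmole of a random double-stranded 16-mer DNA library in Tris/NaCl/DTT/glycerol buffer, then washed, crosslinked (0.1% formaldehyde), proximity-ligated, PCR-amplified and sequenced on an Illumina NextSeq500. The binding signal of each hexamer is its read frequency for a factor divided by its frequency for the tag-only sample.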

ELK1 = target: T2, ELK1 (Homo sapiens, UniProt P19419 1-428)
T2 sequence: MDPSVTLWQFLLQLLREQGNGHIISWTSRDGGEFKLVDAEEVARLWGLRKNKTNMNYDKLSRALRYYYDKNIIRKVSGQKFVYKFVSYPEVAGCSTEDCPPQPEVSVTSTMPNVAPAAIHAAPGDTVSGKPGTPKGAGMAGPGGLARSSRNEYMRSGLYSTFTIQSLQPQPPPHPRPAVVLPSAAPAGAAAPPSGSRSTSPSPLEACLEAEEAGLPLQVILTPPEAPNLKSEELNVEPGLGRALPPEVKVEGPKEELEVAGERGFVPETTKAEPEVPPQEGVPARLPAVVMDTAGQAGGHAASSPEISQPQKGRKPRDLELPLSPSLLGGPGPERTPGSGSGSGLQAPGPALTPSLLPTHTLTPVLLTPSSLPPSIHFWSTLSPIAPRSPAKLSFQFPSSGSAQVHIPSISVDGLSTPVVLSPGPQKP
In short: as §1

GABPA = target: T3, GABPA (Homo sapiens, UniProt Q06546 1-454)
T3 sequence: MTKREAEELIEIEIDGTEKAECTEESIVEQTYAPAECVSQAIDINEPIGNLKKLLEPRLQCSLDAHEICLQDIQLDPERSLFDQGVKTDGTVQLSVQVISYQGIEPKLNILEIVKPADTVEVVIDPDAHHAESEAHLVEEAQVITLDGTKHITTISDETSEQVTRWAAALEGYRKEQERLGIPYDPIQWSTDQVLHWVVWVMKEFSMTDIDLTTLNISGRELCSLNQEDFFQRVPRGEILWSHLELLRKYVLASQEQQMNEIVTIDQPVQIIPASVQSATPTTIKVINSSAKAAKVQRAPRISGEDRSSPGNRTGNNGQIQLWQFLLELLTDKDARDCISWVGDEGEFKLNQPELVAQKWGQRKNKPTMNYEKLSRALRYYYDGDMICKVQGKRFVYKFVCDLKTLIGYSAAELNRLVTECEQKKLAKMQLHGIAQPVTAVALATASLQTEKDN
In short: as §1

ERG = target: T4, ERG (Homo sapiens, UniProt P11308 1-479)
T4 sequence: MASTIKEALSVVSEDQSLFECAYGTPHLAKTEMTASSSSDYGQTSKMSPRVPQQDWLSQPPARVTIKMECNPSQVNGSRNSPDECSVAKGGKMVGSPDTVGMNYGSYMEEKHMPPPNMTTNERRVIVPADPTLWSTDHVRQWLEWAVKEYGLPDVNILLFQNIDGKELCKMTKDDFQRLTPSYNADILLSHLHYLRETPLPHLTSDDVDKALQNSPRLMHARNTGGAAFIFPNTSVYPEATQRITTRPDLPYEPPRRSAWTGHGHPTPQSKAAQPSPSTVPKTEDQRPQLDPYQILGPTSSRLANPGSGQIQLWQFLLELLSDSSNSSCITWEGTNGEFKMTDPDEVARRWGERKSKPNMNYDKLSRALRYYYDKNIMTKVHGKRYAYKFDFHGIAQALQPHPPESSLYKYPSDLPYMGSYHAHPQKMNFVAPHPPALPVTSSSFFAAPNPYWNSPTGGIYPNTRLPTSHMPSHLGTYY
In short: as §1

ELF1 = ELF1 (Homo sapiens, UniProt P32519 1-619)
In short: as §1

EHF = target: T5, EHF (Homo sapiens, UniProt Q9NZC4 1-300)
T5 sequence: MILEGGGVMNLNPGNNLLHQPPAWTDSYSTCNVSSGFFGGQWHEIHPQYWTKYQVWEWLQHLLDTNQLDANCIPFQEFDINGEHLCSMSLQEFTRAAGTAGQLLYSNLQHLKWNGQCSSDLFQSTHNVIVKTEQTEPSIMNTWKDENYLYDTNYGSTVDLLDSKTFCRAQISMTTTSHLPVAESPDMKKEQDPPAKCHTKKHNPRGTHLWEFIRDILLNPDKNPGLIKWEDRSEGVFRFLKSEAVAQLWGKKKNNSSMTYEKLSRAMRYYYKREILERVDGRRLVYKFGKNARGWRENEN
In short: as §1

SPI1 = SPI1 (Homo sapiens, UniProt P17947 1-270)
In short: as §1

SPIB = SPIB (Homo sapiens, UniProt Q01892 1-262)
In short: as §1

ELK3 = target: T6, ELK3 (Homo sapiens, UniProt P41970 1-407)
T6 sequence: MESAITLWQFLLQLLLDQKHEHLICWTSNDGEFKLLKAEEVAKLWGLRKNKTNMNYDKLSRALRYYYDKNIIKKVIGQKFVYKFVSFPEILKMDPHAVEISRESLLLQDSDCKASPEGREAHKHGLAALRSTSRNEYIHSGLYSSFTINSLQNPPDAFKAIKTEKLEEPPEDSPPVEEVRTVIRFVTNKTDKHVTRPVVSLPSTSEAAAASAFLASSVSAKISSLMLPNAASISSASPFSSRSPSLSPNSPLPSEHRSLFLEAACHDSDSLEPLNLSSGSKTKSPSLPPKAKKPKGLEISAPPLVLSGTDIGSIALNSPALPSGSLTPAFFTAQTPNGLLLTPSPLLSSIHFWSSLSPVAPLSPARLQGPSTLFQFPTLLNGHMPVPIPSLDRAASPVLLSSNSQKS
In short: as §1

ELF1, sequence (P32519 whole entry): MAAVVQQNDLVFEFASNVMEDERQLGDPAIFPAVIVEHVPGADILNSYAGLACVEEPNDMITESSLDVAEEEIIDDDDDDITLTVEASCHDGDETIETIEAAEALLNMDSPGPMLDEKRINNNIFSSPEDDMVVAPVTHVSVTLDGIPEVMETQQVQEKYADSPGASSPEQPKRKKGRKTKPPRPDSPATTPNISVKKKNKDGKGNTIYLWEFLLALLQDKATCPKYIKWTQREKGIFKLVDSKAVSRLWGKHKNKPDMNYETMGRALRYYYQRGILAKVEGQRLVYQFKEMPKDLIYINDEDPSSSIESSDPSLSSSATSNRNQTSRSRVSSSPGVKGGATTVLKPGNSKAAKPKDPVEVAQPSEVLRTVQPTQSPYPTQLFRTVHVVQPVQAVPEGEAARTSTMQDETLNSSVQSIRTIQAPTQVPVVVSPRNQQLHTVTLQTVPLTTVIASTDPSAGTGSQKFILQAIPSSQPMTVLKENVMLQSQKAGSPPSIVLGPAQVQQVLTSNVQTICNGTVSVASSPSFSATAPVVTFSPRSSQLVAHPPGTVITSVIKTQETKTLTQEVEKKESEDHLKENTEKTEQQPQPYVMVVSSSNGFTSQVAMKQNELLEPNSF
SPIB, sequence (Q01892 whole entry): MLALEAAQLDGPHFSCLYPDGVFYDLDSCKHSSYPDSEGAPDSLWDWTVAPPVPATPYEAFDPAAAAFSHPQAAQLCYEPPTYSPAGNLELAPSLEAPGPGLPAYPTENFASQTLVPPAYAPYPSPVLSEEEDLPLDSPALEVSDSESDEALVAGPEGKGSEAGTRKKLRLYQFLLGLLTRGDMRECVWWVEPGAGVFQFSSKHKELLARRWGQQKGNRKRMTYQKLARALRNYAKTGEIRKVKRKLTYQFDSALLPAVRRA

Sequence	binding signal (FLI1)	binding signal (ELK1)	binding signal (GABPA)	binding signal (ERG)	binding signal (ELF1)	binding signal (EHF)	binding signal (SPI1)	binding signal (SPIB)	binding signal (ELK3)
CGTATG	1.1 fold enrichment (6-mer frequency, TF over GST control)	1.1 fold enrichment (6-mer frequency, TF over GST control)	1.08 fold enrichment (6-mer frequency, TF over GST control)	1.03 fold enrichment (6-mer frequency, TF over GST control)	1.1 fold enrichment (6-mer frequency, TF over GST control)	1.1 fold enrichment (6-mer frequency, TF over GST control)	1.07 fold enrichment (6-mer frequency, TF over GST control)	1.09 fold enrichment (6-mer frequency, TF over GST control)	1.13 fold enrichment (6-mer frequency, TF over GST control)
CGGATA	1.15 fold enrichment (6-mer frequency, TF over GST control)	1.27 fold enrichment (6-mer frequency, TF over GST control)	1.09 fold enrichment (6-mer frequency, TF over GST control)	1.5 fold enrichment (6-mer frequency, TF over GST control)	1.16 fold enrichment (6-mer frequency, TF over GST control)	1.19 fold enrichment (6-mer frequency, TF over GST control)	1.1 fold enrichment (6-mer frequency, TF over GST control)	1.15 fold enrichment (6-mer frequency, TF over GST control)	1.33 fold enrichment (6-mer frequency, TF over GST control)
GTGACC	1.29 fold enrichment (6-mer frequency, TF over GST control)	1.27 fold enrichment (6-mer frequency, TF over GST control)	1.18 fold enrichment (6-mer frequency, TF over GST control)	1.24 fold enrichment (6-mer frequency, TF over GST control)	1.25 fold enrichment (6-mer frequency, TF over GST control)	1.36 fold enrichment (6-mer frequency, TF over GST control)	1.32 fold enrichment (6-mer frequency, TF over GST control)	1.24 fold enrichment (6-mer frequency, TF over GST control)	1.03 fold enrichment (6-mer frequency, TF over GST control)
CGGTTC	1.3 fold enrichment (6-mer frequency, TF over GST control)	1.43 fold enrichment (6-mer frequency, TF over GST control)	1.19 fold enrichment (6-mer frequency, TF over GST control)	1.28 fold enrichment (6-mer frequency, TF over GST control)	1.27 fold enrichment (6-mer frequency, TF over GST control)	1.27 fold enrichment (6-mer frequency, TF over GST control)	1.3 fold enrichment (6-mer frequency, TF over GST control)	1.33 fold enrichment (6-mer frequency, TF over GST control)	1.35 fold enrichment (6-mer frequency, TF over GST control)
TCTTTT	1.46 fold enrichment (6-mer frequency, TF over GST control)	1.38 fold enrichment (6-mer frequency, TF over GST control)	1.45 fold enrichment (6-mer frequency, TF over GST control)	1.36 fold enrichment (6-mer frequency, TF over GST control)	1.47 fold enrichment (6-mer frequency, TF over GST control)	1.53 fold enrichment (6-mer frequency, TF over GST control)	2.09 fold enrichment (6-mer frequency, TF over GST control)	1.61 fold enrichment (6-mer frequency, TF over GST control)	1.51 fold enrichment (6-mer frequency, TF over GST control)
GATATC	1.55 fold enrichment (6-mer frequency, TF over GST control)	1.6 fold enrichment (6-mer frequency, TF over GST control)	1.37 fold enrichment (6-mer frequency, TF over GST control)	1.9 fold enrichment (6-mer frequency, TF over GST control)	1.46 fold enrichment (6-mer frequency, TF over GST control)	1.44 fold enrichment (6-mer frequency, TF over GST control)	1.4 fold enrichment (6-mer frequency, TF over GST control)	1.58 fold enrichment (6-mer frequency, TF over GST control)	1.51 fold enrichment (6-mer frequency, TF over GST control)
CCCTGC	1.11 fold enrichment (6-mer frequency, TF over GST control)	1.22 fold enrichment (6-mer frequency, TF over GST control)	1.12 fold enrichment (6-mer frequency, TF over GST control)	1.21 fold enrichment (6-mer frequency, TF over GST control)	1.26 fold enrichment (6-mer frequency, TF over GST control)	1.17 fold enrichment (6-mer frequency, TF over GST control)	1.2 fold enrichment (6-mer frequency, TF over GST control)	1.16 fold enrichment (6-mer frequency, TF over GST control)	1.18 fold enrichment (6-mer frequency, TF over GST control)
